# Assay outcomes (PubChem)
# In the library only some 19% were active in any assay of this set; here they are far more common.
# Lassa entry inh: qHTS for Inhibitors of binding or entry into cells for Lassa Virus; Lassa virus pseudotype entry inhibition, cell reporter; 300,000 compounds, 1.2% hits; Potency, µM (series often up to 37.9 µM), for inactives: top-dose activity change, negative = inhibition, hits mostly inhibitors; calls by dose curve; tested in HEK293 cells; also: potency is read from the fitted curve at half-maximal effect; % is scaled to controls: 0 for no effect and ±100 for the full control effect; nearly all actives have a fitted effect of over 50% in size
# Pf growth 48h: Primary qHTS for delayed death inhibitors of the malarial parasite plastid, 48 hour incubation | 310,000 compounds, 5.9% hits | P. falciparum luciferase growth in erythrocytes, 48 h | AID 504832, 2011 | Potency, µM (doses to about 28.7 µM), without a hit: at the top dose activity change, negative = inhibition, hits mostly inhibitors; also: potency is read from the fitted curve at half-maximal effect; % is scaled to controls: 0 for no effect and ±100 for the full control effect
#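 Luciferase-expressing P. falciparum in infected erythrocytes (2% hematocrit, 0.1% parasitemia final) in RPMI 1640/0.5% Albumax were exposed to compound for 48 hours at 37 C, 5% CO2; growth read as luminescence.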
# Pf growth 96h: Primary qHTS for delayed death inhibitors of the malarial parasite plastid, 96 hour incubation; P. falciparum luciferase reporter growth, 96 h; Potency, µM (titrated, usually from 28.7 µM), inactives show at the highest dose activity change, negative = inhibition, hits mostly inhibitors; 320,000 compounds, 6.9% hits; also: potency is read from the fitted curve at half-maximal effect; % is scaled to controls: 0 for no effect and ±100 for the full control effect
#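 P. falciparum expressing integrated firefly luciferase grown in erythrocytes (2% hematocrit, 0.05% parasitemia final) with compounds for 96 hours at 37 C, 5% CO2. Growth inhibition read as loss of luminescence after adding luciferase detection reagent.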
# Shiga toxin inh: A qHTS for Small Molecule Inhibitors of Shiga Toxin. inhibition, % at 38.7 µM. Vero cells, Shiga toxin protein synthesis inhibition reporter. 290,000 compounds, 9.2% hits. AID 2315, 2010; in the data active = inhibition mostly above about 28%, no sharp cut-off; inactive = mostly below about 43%; also: 0% is about no effect
# Marburg entry inh: qHTS for inhibitors of binding or entry into cells for Marburg Virus | Marburg virus pseudotyped entry inhibition, cell reporter | Potency, µM (series often up to 37.8 µM), for the others: at the top dose activity change, negative = inhibition, most hits filed as inhibitors | 300,000 compounds, 1.8% hits | AID 540276, 2011; calls by dose curve; tested in HEK293 cells; also: potency is read from the fitted curve at half-maximal effect; % is scaled to controls: 0 for no effect and ±100 for the full control effect
# CHX counter: Cycloheximide Counterscreen for Small Molecule Inhibitors of Shiga Toxin; cell reporter, cycloheximide protein synthesis inhibition counterscreen; 300,000 compounds, 12% hits; max response, %; AID 2314, 2010; in the data active = max response mostly above about 13%, no sharp cut-off; inactive = mostly below about 14%; also: read at 38.3 µM for the half of the compounds with a filed dose; 0% is about no effect
# Starred values were filed as active, the others as inactive; ? = inconclusive; nt = not tested or not shown; + = active, no number; [ ] = remark or other dose. Unless noted, calls follow the shape of the dose curve; as a rule, active = well fitted inhibition curve with a large enough effect; inconclusive = small, poorly fitted or top-dose-only effect, or another doubt; inactive = no such curve, though single readings can be large or run the other way.
SMILES,Lassa entry inh,Pf growth 48h,Pf growth 96h,Shiga toxin inh,Marburg entry inh,CHX counter
CC(C)N(C(=O)CN1C(=O)NC(c2ccccc2)(c2ccccc2)C1=O)C(C)C,-4.8%[46.1 µM],-19.8%,?,3.1,0.5%[46.1 µM],-5.1
CN=C(Nc1ccc(Cl)cc1)c1ccc(C(F)(F)F)cc1,17.6%,45.2%,81.9%,26.8,-21.9%,14.7*
O=C(COC(=O)c1ccc(Cl)c(S(=O)(=O)N2CCCC2)c1)NCc1cccs1,-3.4%[46.1 µM],?,?,-7.3,1.8%[46.1 µM],-1.8
C=C(C)C(=O)Nc1cccc(C2=NOC3(C2)C[C@@H](C(N)=O)N(C(=O)/C=C/CC)C3)c1 (some centres undefined),nt,43.2%,71.2%,-10.0,nt,-1.1
O=C(NC(=S)Nc1cc(S(=O)(=O)N2CCOCC2)ccc1N1CCOCC1)c1ccco1,1.6%,0.0%,?,-6.6,-4.5%[46.1 µM],-2.4
O=C(CCN1CCN(Cc2ccccc2)CC1)NNC(=O)Nc1cccc([N+](=O)[O-])c1,4.3%,9.8%,13.1µM*,-15.6,?,9.6
COc1ccc(OC)c(N/C(C)=C/C(=O)c2ccccc2)c1,26.4%,126.3%,11.2%,26.9*,?,91.3*
Cc1cc(-c2cccc([N+](=O)[O-])c2)nc2ccc3ccccc3c12,48.9%[14.3 µM],64.4%,134.9%,-22.0,?,-2.5
COc1ccnc(Oc2ccc(C)cc2)c1C#N,?,98.5%,41.0%,121.0*,23.2%,36.9*
CCOC(=O)c1cnc(-c2ccccc2)nc1Oc1ccc(Cl)cc1,-7.5%,?,15.7%,-6.1,?,5.6
CCCCN(C)C(=O)C1CCN(Cc2ccc(OCc3ccccc3)cc2)CC1,?,?,-9.6%,+,?,13.0
O=C(NN1CCOCC1)c1ccc([N+](=O)[O-])cc1,nt,31.7%,-14.9%,-7.0,nt,-2.0
C[C@H](NC(=O)c1nc[nH]c1C(=O)N[C@@H](C)C(=O)OCc1ccccc1)C(=O)OCc1ccccc1,nt,31.2%,7.1%,21.4,nt,-1.8
CCOC(=O)c1ccccc1NC(=O)CSc1nc2ccncc2[nH]1,16.1%[46.1 µM],15.2%,?,-14.5,2.1%[46.1 µM],-5.5
CCOC(=O)C1(CCOc2ccccc2)CCN(Cc2cccc3nonc23)CC1,nt,?,2.6%,14.0,nt,5.6
COc1ccccc1NC(=O)c1c(N=Cc2c(O)ccc3ccccc23)cnn1C,?,7.38µM*,?,10.5,?,0.3
Cc1nnc(SCc2ccc(Cl)cc2Cl)[nH]c1=O,-0.1%,24.0%,nt,21.8,1.1%,11.5*
COc1ccc(C(=O)O/N=C(\N)Cc2cccs2)cc1OC,1.78µM*,?,-25.5%,-19.3,?,-4.5
O=S(=O)(NCc1ccc(Cl)cc1)NCc1ccccc1F,?,23.3%,24.2%,-9.8,-15.2%[46.1 µM],3.1
O=C(Cc1nnc(NC(=O)Nc2ccccc2)s1)Nc1ccccc1,nt,56.3%,33.5%,-2.4,nt,-2.4
CCc1nc(SCc2ccc(Cl)cc2)n[nH]1,15.5%,71.6%,6.0%[5.75 µM],41.1*,-25.2%,33.4*
Oc1ccc2c3c1O[C@H]1c4oc5ccccc5c4C[C@@]4(O)[C@@H](C2)N(CC2CC2)CC[C@]314,nt,?,4.65µM*,24.6,nt,-2.6
Cc1ccc(-n2c(N)c(C(=O)Nc3c(C)n(C)n(-c4ccccc4)c3=O)c3nc4ccccc4nc32)cc1,17.1%,9.28µM*,?,-8.0,?,-2.5
CC(C)(C)C1CCc2nc(NC(=O)Cc3ccc(Cl)cc3)sc2C1 (centres undefined),21.3%[46.1 µM],nt,nt,nt,?,nt
Cc1ccc(C)n1-c1ccc(N2CCOCC2)cc1,-5.6%,10.4µM*,?,71.1,5.0%,21.9*
SMILES,Lassa entry inh,Pf growth 48h,Pf growth 96h,Shiga toxin inh,Marburg entry inh,CHX counter
CNc1ccccc(C(=O)/C=C/c2ccccc2OC)c1=O,?,?,?,55.0*,11.2µM*,30.6*
COc1ccc(C(CCNCc2ccc(N(C)C)cc2)c2ccccc2)cc1 (centres undefined),?,14.7µM*,?,-11.0,?,-8.8
O=C(C1CC(c2ccc(F)cc2)=NO1)N1CCN(c2ccccc2)CC1 (centres undefined),nt,nt,?,-11.2,nt,-5.3
O=C(CSc1nnc(NC(=O)c2ccco2)s1)Nc1ccccc1F,14.9%,31.8%[1.15 µM],49.4%,11.1,4.2%,1.3
CCOC(=O)CC(c1ccc([N+](=O)[O-])cc1)n1c(C)ccc1C (centres undefined),2.3%,?,?,-1.9,?,-1.5
CCCn1c(C)cc(C(=O)CSc2nc3nc(C)cc(C)n3n2)c1C,2.5%,?,9.28µM*,-4.0,18.8%,-1.8
C=C(C)COc1ccc(-c2nc(N)nc(C)c2-c2ccc(OC)cc2)c(O)c1,?,?,?,-1.4,?,0.3
CC(=O)n1cc([C@H]2C=C(C(=O)NCc3ccccc3)O[C@@H](OCCCCO)C2)c2ccccc21,nt,5.86µM*,?,1.2,nt,-2.9
O=c1[nH][nH]c(C(F)(F)F)c1C=NCc1cccs1,nt,?,?,-5.6,nt,-2.3
COc1ccc(-c2cc(C(=O)Nc3ccc(S(=O)(=O)Nc4ncccn4)cc3)c3ccccc3n2)cc1,nt,?,?,-4.3,nt,1.6
CC(C)(C)C1CCc2nc(NC(=O)Cc3cn4ccsc4n3)sc2C1 (centres undefined),-2.2%,-12.2%,nt,146.4*,-6.3%,36.6*
Cc1ccc(N2C(=O)N3[C@H](c4cccc(C)c4)[C@@H]4C(=O)N(Cc5ccccc5)C(=O)[C@@H]4[C@]3(C)C2=O)cc1,nt,?,-6.0%,nt,nt,nt
COc1cc(/C=C(\C#N)c2nc3ccccc3s2)ccc1OCC(=O)Nc1ccccc1,?,?,6.8%,36.0,-8.6%,11.0
C#CCOCCOCCOCCNc1nc(N2CCN(C(=O)CCCCCCCCCCNC(=O)[C@H](CCC(=O)O)n3cc(CCCCCN)nn3)CC2)nc(N2CCN(C(=O)CCCCCCCCCCNC(=O)[C@@H]([C@H](C)O)n3cc(C)nn3)CC2)n1,nt,3.29µM*,?,nt,nt,nt
CCOc1ccc(CNCCCSc2ncccn2)cc1,24.4%[46.1 µM],-14.9%,10.4µM*,-7.7,?,-1.0
NS(=O)(=O)c1cccc(NC(=O)Nc2ccc(Cl)cc2)c1,?,-13.2%,15.6%,87.0*,-1.1%[46.1 µM],35.9*
COc1ccc(-c2nc3ccccc3o2)cc1NC(=O)COc1ccc(C)c(C)c1,-19.9%[46.1 µM],nt,nt,nt,nt,nt
Cc1nc2ccccc2c2c(N)c3ccccc3n12,-4.1%,?,8.28µM*,7.4,-20.9%[46.1 µM],11.3
CCCS(=O)(=O)N1CCN(C2CCC(C)CC2)CC1 (centres undefined),nt,29.7%,10.4µM*,-3.5,-0.7%[46.1 µM],3.7
CC(C)(C)c1ccc(-c2nnc(SCC(=O)c3ccc4c(c3)OCCO4)o2)cc1,1.2%,26.3%,20.6%,27.3,1.5%,9.0
O=C(NCc1ccccc1)c1ccc(C(=O)N(C2CCCCC2)C2CCCCC2)cc1,?,nt,9.28µM*,-11.6,?,0.7
COc1ccc(C(=O)Nc2cc3c(cc2N2CCCCC2)n(C)c(=O)n3C)cc1OC,nt,?,?,-4.5,nt,-2.1
CC(C)Nc1nc(NC2CCCC2)nc(N2CCOCC2)n1,-9.1%[46.1 µM],?,5.22µM*,nt,?,nt
Cc1ccccc1C(=O)N1CCC(C(=O)N(CC(C)C)c2c(N)n(Cc3ccccc3)c(=O)[nH]c2=O)CC1,-0.1%,?,-14.9%,nt,-4.2%,nt
